Here are results for 7 compounds from ChEMBL document CHEMBL1961873, “Compounds: GSK PKIS; Assays: Nanosyn kinase panel” (2012).

One may read the inhibition as the relative decrease from the control value, in per cent.

Structures are written as SMILES.

The target of assay [1] is Tyrosine-protein kinase Fyn (Homo sapiens) (UniProt P06241). The following applies: at 1 µM.
In assay [2] the target is Tyrosine-protein kinase HCK (Homo sapiens) (UniProt P08631). The following applies: at 0.1 µM.
Assay [3] has the same target. The following applies: at 1 µM.
The target in assay [4] is Insulin-like growth factor 1 receptor (Homo sapiens) (UniProt P08069). The following applies: at 0.1 µM.
The target is the same in assay [5]. To be noted: at 1 µM.
Assay [6] addresses Insulin receptor (Homo sapiens) (UniProt P06213). To be noted: at 0.1 µM.
The target is the same in assay [7]. The following applies: at 1 µM.
The target of assay [8] is Insulin receptor-related protein (Homo sapiens) (UniProt P14616). The following applies: at 0.1 µM.
The target is the same in assay [9]. The following applies: at 1 µM.
The target in assay [10] is T1, Tyrosine-protein kinase ITK/TSK (Homo sapiens) (UniProt Q08881).
T1 sequence (whole entry): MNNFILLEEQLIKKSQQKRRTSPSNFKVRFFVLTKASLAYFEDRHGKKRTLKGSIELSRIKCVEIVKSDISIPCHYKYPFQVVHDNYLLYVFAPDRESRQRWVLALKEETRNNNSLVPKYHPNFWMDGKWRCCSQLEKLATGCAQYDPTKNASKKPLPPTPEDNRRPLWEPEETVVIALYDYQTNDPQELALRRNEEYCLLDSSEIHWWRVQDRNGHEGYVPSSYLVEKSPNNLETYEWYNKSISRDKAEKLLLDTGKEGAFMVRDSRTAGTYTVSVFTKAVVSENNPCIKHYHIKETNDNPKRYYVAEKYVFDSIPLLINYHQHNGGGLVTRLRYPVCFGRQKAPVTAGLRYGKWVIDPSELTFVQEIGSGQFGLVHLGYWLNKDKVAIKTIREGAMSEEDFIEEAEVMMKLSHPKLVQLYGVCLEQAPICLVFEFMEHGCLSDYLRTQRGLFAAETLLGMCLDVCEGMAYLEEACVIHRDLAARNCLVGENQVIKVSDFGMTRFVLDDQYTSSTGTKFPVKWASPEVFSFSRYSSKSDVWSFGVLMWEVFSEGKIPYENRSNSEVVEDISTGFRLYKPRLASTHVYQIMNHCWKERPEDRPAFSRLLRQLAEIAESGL
To be noted: at 0.1 µM.

Assay [11] concerns the target T1, Tyrosine-protein kinase ITK/TSK (Homo sapiens). The following applies: at 1 µM.
Assay [12] concerns the target Tyrosine-protein kinase JAK1 (Homo sapiens) (UniProt P23458). The following applies: at 0.1 µM.
Assay [13] shares this target. To be noted: at 1 µM.
Assay [14] has as its target Tyrosine-protein kinase JAK2 (Homo sapiens) (UniProt O60674). To be noted: at 0.1 µM.
For assay [15] the target is unchanged. To be noted: at 1 µM.
Assay [16] concerns the target T2, Tyrosine-protein kinase JAK3 (Homo sapiens) (UniProt P52333).
T2 sequence (whole entry): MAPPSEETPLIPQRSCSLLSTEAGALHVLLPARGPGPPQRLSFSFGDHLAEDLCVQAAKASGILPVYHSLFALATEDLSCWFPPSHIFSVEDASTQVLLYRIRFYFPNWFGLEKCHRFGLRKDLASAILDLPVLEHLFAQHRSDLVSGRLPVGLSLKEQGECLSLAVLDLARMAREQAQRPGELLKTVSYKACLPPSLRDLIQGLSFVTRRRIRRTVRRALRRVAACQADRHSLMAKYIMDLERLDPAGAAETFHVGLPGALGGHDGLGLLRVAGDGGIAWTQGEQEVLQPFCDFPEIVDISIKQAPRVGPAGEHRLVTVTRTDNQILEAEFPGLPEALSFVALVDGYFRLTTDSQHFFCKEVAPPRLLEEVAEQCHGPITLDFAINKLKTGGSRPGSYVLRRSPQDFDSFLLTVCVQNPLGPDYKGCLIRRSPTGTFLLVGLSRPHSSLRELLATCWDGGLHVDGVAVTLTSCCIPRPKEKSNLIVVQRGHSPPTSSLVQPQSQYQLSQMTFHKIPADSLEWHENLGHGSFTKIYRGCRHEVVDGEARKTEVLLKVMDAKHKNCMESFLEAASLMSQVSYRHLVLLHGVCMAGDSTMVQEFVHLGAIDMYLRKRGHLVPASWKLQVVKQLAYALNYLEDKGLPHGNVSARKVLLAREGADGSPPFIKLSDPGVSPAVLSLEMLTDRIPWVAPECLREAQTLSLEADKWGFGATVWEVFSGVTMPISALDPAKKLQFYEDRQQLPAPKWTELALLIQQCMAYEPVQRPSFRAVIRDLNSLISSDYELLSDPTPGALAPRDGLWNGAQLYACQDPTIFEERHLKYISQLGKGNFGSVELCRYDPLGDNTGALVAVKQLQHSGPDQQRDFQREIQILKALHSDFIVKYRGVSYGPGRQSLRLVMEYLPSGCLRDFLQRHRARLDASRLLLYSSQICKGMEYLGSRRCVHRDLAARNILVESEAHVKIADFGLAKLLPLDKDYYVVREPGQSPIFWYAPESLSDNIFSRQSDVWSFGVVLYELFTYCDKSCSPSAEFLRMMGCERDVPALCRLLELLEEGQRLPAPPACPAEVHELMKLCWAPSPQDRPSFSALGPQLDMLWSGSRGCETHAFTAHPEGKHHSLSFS
The following applies: at 0.1 µM.

The target in assay [17] is T2, Tyrosine-protein kinase JAK3 (Homo sapiens). To be noted: at 1 µM.
The target of assay [18] is Vascular endothelial growth factor receptor 2 (Homo sapiens) (UniProt P35968). The following applies: at 0.1 µM.
For assay [19] the target is unchanged. The following applies: at 1 µM.
Assay [20] addresses Mast/stem cell growth factor receptor Kit (Homo sapiens) (UniProt P10721). The following applies: at 0.1 µM.

Chain of Vascular endothelial growth factor receptor 2 (Homo sapiens) (P35968 whole entry): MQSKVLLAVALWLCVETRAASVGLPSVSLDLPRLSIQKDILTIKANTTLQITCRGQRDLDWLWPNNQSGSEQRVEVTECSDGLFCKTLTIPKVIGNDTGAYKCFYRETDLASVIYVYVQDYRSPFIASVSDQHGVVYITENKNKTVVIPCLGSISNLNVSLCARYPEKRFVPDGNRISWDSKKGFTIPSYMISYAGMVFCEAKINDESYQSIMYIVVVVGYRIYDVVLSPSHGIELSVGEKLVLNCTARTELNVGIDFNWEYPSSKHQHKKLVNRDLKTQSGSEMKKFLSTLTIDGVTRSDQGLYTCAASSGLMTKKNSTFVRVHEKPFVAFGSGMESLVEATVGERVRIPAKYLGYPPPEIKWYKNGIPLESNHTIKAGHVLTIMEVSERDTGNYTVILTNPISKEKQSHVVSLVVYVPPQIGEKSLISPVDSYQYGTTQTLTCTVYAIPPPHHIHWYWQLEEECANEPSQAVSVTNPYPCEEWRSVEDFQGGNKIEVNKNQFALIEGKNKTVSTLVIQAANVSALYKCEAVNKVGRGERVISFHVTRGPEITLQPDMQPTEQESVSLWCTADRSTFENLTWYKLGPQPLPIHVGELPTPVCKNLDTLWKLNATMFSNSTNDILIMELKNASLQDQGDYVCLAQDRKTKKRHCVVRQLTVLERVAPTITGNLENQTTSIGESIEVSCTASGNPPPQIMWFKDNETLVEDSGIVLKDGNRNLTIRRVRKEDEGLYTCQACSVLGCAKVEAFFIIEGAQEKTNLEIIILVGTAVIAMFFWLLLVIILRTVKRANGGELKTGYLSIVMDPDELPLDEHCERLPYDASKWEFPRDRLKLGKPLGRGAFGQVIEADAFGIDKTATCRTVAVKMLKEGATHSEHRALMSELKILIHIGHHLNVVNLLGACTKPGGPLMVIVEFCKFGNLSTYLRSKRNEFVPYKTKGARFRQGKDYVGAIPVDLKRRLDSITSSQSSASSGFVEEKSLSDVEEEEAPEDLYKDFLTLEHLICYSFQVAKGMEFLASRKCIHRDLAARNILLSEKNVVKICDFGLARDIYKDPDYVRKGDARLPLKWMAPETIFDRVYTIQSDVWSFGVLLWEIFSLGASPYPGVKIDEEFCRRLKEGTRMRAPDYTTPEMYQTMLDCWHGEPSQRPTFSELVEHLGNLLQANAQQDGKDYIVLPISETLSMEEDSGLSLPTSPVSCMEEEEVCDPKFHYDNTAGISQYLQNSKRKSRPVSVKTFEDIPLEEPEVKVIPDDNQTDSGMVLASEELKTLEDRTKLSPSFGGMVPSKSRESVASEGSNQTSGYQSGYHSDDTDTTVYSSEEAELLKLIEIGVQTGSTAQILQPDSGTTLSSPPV
Chain of Tyrosine-protein kinase Fyn (Homo sapiens) (P06241 2-537 limits assumed): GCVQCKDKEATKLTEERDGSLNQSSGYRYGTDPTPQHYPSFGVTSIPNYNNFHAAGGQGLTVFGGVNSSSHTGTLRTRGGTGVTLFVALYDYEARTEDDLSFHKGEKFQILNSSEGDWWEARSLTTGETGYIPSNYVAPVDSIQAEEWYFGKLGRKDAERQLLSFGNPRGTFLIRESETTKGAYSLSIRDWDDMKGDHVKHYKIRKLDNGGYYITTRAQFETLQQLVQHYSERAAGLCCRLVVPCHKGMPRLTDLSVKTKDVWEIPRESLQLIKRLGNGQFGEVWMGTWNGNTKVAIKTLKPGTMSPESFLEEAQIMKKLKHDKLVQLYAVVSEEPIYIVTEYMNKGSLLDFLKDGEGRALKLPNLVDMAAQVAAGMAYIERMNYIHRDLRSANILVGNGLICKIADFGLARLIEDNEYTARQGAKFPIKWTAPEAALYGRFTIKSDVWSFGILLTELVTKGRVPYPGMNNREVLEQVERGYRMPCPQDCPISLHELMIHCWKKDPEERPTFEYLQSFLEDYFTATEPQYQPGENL
Chain of Tyrosine-protein kinase JAK2 (Homo sapiens) (O60674 whole entry): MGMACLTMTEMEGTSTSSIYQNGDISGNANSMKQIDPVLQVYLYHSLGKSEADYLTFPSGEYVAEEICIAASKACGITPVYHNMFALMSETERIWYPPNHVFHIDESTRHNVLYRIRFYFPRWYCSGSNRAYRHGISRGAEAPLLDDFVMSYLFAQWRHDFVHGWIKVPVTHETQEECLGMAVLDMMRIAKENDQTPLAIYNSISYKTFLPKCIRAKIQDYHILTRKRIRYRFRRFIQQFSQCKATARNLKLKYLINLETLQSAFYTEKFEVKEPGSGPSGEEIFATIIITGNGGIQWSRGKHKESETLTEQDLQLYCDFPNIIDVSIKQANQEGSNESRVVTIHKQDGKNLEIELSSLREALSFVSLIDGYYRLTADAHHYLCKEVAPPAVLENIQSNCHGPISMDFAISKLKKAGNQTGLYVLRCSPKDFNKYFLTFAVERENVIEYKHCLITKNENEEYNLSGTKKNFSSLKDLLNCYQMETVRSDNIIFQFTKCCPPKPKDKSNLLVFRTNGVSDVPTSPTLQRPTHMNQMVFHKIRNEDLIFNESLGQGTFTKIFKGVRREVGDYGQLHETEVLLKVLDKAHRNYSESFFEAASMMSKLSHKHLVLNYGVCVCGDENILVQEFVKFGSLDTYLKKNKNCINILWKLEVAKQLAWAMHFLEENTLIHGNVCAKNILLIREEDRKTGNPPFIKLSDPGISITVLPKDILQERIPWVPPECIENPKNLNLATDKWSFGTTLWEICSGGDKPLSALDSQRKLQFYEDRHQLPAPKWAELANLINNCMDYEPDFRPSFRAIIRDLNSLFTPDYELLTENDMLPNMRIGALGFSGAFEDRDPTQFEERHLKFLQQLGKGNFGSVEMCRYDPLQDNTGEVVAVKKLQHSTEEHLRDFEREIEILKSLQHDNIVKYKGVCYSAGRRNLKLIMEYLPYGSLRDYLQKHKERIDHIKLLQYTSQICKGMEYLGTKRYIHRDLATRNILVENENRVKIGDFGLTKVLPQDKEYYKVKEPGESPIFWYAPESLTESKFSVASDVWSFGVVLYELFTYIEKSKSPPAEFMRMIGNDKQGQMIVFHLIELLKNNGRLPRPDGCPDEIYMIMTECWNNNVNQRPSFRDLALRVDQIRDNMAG
Chain of Tyrosine-protein kinase HCK (Homo sapiens) (P08631 2-526 limits assumed): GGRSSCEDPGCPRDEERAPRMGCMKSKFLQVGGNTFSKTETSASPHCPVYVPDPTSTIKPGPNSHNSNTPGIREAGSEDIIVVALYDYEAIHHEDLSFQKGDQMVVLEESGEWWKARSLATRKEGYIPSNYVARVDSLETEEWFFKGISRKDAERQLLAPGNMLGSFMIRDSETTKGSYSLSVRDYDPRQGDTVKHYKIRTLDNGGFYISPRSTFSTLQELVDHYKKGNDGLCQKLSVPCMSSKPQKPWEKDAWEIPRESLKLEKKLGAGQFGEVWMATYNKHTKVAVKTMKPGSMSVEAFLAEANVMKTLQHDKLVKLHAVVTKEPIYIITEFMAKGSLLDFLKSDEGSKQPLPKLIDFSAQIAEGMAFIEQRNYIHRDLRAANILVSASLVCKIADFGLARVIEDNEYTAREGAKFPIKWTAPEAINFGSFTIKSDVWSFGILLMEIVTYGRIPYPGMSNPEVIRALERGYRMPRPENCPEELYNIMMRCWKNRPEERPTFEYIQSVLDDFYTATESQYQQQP
Chain of Tyrosine-protein kinase JAK1 (Homo sapiens) (P23458 whole entry): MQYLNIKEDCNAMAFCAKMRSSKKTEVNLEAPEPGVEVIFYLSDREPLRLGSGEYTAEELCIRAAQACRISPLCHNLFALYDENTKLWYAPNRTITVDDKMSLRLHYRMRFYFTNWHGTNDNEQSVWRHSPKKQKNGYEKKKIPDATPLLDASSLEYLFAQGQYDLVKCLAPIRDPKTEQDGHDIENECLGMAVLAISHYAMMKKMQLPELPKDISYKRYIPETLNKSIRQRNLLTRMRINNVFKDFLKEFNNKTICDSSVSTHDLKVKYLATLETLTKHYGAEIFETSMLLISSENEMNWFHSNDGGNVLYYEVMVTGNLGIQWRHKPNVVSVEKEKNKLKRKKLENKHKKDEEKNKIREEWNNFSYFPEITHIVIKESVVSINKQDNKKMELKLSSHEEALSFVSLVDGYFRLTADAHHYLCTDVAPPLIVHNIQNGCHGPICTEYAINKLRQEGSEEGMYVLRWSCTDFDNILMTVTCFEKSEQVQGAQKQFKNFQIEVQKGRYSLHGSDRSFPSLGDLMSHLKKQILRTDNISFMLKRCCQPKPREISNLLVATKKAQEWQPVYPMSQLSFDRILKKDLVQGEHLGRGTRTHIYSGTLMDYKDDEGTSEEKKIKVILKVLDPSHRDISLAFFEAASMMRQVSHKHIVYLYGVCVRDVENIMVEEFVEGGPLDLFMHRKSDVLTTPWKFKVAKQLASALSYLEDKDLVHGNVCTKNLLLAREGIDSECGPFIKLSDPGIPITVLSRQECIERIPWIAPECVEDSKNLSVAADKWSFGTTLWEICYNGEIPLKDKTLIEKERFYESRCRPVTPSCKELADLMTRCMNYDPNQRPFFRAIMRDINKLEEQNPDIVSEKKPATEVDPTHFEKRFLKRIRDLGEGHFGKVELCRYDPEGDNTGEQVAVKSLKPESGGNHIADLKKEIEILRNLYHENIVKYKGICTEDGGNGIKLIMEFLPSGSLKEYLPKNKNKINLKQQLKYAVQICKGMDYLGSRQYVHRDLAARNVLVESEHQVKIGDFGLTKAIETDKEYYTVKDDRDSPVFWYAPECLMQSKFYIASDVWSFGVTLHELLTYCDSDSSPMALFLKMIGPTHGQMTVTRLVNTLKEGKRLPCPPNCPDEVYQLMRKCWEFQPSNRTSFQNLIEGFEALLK

On to `CNC(=O)c1cncc(/C=C/c2c(Cl)cccc2Cl)c1`, for which the inhibition in assay [1] was 15.1%; in [2] it was 11.6%; in assay [3], 44.9%; in assay [4] it was -8.06%; in assay [5], -3%; in assay [6] it was 3.59%. Moreover, the inhibition was 2.79% in assay [7]; 2.44% in assay [8]; 2.34% in assay [9]; -1.98% in assay [10]; -1.73% in assay [11]; 2.61% in assay [12]. Besides, the inhibition was 2.48% in assay [13]; 1.58% in [14]; 2.6% in assay [15]; -4.61% in assay [16]; -3.71% in assay [17]; 6.02% in assay [18]. The inhibition in [19] is 13.1%; in [20] it was 5.81%.

Take `CC1=C(C(=O)Nc2ccc3[nH]ncc3c2)C(c2ccc3ccccc3c2)CC(=O)N1` (stereo not given): the inhibition was 1.8% in [1]; 4.76% in [2]; 17.9% in [3]; 4% in assay [4]; 6.6% in assay [5]; 4.67% in assay [6]. Further, the inhibition stood at 4.45% in assay [7]; 0.94% in assay [8]; 1.74% in [9]; 2.6% in [10]; 14.2% in assay [11]; 4.05% in [12]. Also, the inhibition in assay [13] is 29.5%; in assay [14] it was 2.05%; in [15] it was 25.8%; in [16] it was 0.88%; in assay [17] it was 30.9%; in [18], 5.3%. Besides, the inhibition in assay [19] was determined as 12.5%; in assay [20], 2.51%.

In the case of `COC(=O)Nc1nc2cc(Oc3cccc(NC(=O)Nc4cc(C(F)(F)F)ccc4F)c3)ccc2[nH]1`, the inhibition in assay [1] was 7.79%; in assay [2], 1.11%; in [3], 7.7%; in assay [4], -1.77%; in assay [5] it was -0.89%; in assay [6] it was 2.67%. Further, the inhibition in assay [7] was 2.78%; in assay [8], -1.56%; in assay [9], -0.86%; in [10] it was 0.34%; in assay [11], 0.67%; in [12], 0.78%. In addition, the inhibition in assay [13] was 4.36%; in assay [14] it was -0.5%; in assay [15] it was -0.07%; in assay [16], 1.1%; in assay [17], 2.02%; in assay [18], 19.1%. The inhibition amounted to 63.5% in assay [19] and 4.16% in assay [20].

With `[O-][S+]1CCN(Cc2ccc(-c3ccc4ncnc(Nc5ccc(OCc6ccccc6)c(F)c5)c4c3)o2)CC1`, the inhibition in assay [1] was 9.16%; in assay [2] it was 3.37%; in assay [3], 7.23%; in assay [4], 4.94%; in assay [5], 2.99%; in [6], 4.18%. The inhibition in assay [7] worked out at 4.1%; in assay [8], 0.94%; in [9], 2.32%; in assay [10], 1.08%; in assay [11] it was 2.13%; in assay [12], 0.52%. The inhibition in [13] is 0.63%; in assay [14], 0.4%; in assay [15] it was 0.64%; in [16] it was 0.01%; in [17] it was -0.11%; in assay [18], 2.98%. The inhibition in assay [19] stood at 6.19%; in assay [20], 2.02%.

For the compound `COc1cc2ncn(-c3cc(O[C@H](C)c4ccccc4Cl)c(C(N)=O)s3)c2cc1OC`, the inhibition in assay [1] worked out at 8.81%; in assay [2] it was 11.7%; in assay [3], 51.8%; in assay [4] it was 2.5%; in [5] it was 3.13%; in assay [6] it was 2.07%. Further, the inhibition in assay [7] turned out to be 4.73%; in assay [8], 1.49%; in assay [9], 2.98%; in [10], 2.64%; in assay [11] it was 8.66%; in [12], 8.61%. The inhibition in [13] turned out to be 21.9%; in [14], 1.66%; in [15] it was 6.6%; in assay [16], 0.32%; in assay [17] it was 25.9%; in [18] it was 36.4%. For the same compound, the values for the inhibition in [19] and in [20] were 72.5% and 7.11%, respectively.

With `NS(=O)(=O)c1ccc(N/N=C2\C(=O)Nc3ccc(C(=O)NCCc4c[nH]cn4)cc32)cc1`, the inhibition was 17.2% in [1]; 9.6% in [2]; 25% in [3]; 5.24% in [4]; 17.3% in assay [5]; 6.5% in [6]. For the same compound, the inhibition in assay [7] stood at 32%; in assay [8], 6.49%; in assay [9] it was 2.5%; in assay [10], 1.78%; in assay [11], 3.56%; in [12] it was 5.75%. The inhibition turned out to be 0.16% in assay [13]; 2.27% in assay [14]; 2.46% in assay [15]; 0.03% in [16]; 3.43% in assay [17]; 12.9% in [18]. Moreover, the inhibition came to 43.3% in assay [19] and 5.68% in assay [20].

For `Cc1ccc(C(=O)NC2CCCCC2)cc1-c1ccc(C(=O)NCC2CC2)cc1`, the inhibition in assay [1] was determined as 0.78%; in assay [2], 5.78%; in [3] it was 7.52%; in assay [4], 1.73%; in assay [5], 5.21%; in assay [6], 3.35%. The inhibition in assay [7] was found to be 1.48%; in assay [8] it was 3.13%; in assay [9] it was 2.14%; in [10], 1.95%; in assay [11], 2.35%; in assay [12], 9.94%. Moreover, the inhibition is 9.1% in assay [13]; 3.28% in [14]; 4.08% in [15]; 0.78% in assay [16]; 3.02% in assay [17]; 7.88% in assay [18]. The inhibition in [19] was 8.4%; in [20] it was 4.54%.
